# Screening data from PubChem.
# Sampled rows, rich in hits. Any-hit rate of the full collection: about 6.2%.
# H9c2 protect – myocardial damage modulation in H9c2 cells; actives 0.63% (n = 360,000); H9c2 cardiomyocytes, H2O2 injury protection, ATPLite, 2 h; AID 588492; protection from H2O2 cell death, % at 20 µM;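 active = compounds giving at least 50% protection of heart cells from peroxide-induced death in the single-dose screen, raw or plate-pattern-corrected value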;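 note: 0% = DMSO wells with peroxide and 100% = DMSO wells without peroxide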
# SUMO Mot1 rescue – inhibitors of SUMOylation pathway: yeast Mot1-301 growth rescue. S. cerevisiae Mot1-301 growth rescue, ATP luminescence, 38.5C; percent above DMSO median, 100 means doubled. growth rescue, % at 18.8 µM. actives 1% (n = 320,000). AID 2716;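 active = every valid replicate shows activation above 250% relative to neutral control wells; inactive = the rest, any valid replicate at or below 250%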;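 note: OY570 slx delta 5 strain wells were the positive control but not used for scaling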
# NR3A LBD binder – modulators (binders) of human NR3A ligand-binding domain; NR3A LBD differential scanning fluorimetry, Tm shift; 0% = protein alone, 100% = glycine-bound protein; actives 2.5% (n = 340,000); Tm shift relative to glycine control, % at 25 µM;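 active = melting temperature shift of at least 10% of the positive control shift, at one fixed dose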
# AHR activator – activators of human aryl hydrocarbon receptor; actives 2.5% (n = 320,000); AID 2796; activation, % at 5 µM; P35869; AHR-responsive luciferase reporter cells, luminescence; in the data active = activation above about 47%;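 note: 0% = vehicle wells and 100% = reference agonist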
# AI-2 QS mod – Vibrio harveyi AI-2 quorum sensing modulation; activity change, % at 7.5 µM; actives 0.4% (n = 300,000); Vibrio harveyi JMH597 AI-2 luminescence/OD600 ratio, 9 h; active compounds read low; strain lacks LuxN and CqsS sensors; 0 = neutral-control median; in the data active = activity change below about -75%, passing the limit was not always enough;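 note: luminescence divided by OD600 gain over 9 h not by final OD600 alone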
# NTR1 ag – activates human neurotensin receptor 1 | NTR1-U2OS beta-arrestin-GFP spot imaging, agonist mode | activation, % at 20 µM | actives 0.17% (n = 330,000);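 active = activation at or above 40% of the spot to cytoplasm intensity ratio, with at least 20 cells analyzed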;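 note: 0% = DMSO without peptide and 100% = 100 nM NTR1 peptide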
# Target sequence (P30989 whole entry, looked up): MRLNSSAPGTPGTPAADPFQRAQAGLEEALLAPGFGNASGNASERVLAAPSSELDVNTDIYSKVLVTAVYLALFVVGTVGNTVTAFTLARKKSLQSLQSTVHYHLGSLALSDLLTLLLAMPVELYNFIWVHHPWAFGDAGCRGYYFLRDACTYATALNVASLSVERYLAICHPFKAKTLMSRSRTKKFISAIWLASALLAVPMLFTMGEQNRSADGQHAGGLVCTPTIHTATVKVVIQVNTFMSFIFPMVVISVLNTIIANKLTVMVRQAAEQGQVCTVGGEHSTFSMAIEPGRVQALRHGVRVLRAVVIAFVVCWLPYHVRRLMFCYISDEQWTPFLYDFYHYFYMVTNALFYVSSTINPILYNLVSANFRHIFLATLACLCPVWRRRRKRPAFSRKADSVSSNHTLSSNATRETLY
# Numbers without * were called inactive; . = no result given.
SMILES,H9c2 protect,SUMO Mot1 rescue,NR3A LBD binder,AHR activator,AI-2 QS mod,NTR1 ag
C/C(=N\OCC(=O)OC(C)C(=O)Nc1ccc(C)c(S(=O)(=O)N2CCOCC2)c1)c1ccc2c(c1)OCO2 (stereo unspecified),-1.3,.,0.3,.,.,.
Cc1cnc(NC(=O)COc2cccc3c2OC(C)(C)C3)s1,4.2,254.9*,1.7,4.7,14.4,-0.3
O=C(Nc1ccccc1)c1cccc2c(-c3cccnc3)coc12,62.6*,.,.,.,.,.
COc1ccccc1CNC(=O)COC(=O)c1ccc(NC(N)=O)cc1,10.3,325.3*,-1.5,1.6,26.1,-1.0
CCOC(=O)c1cc2sccc2n1CC(=O)N1c2ccccc2CC1C (stereo unspecified),11.1,-1.2,12.0*,-2.6,16.6,13.6
Cc1cc(NC(=O)c2ccc(NC(=O)c3cccs3)cc2)no1,27.2,26.4,14.5*,19.9,8.5,-0.9
COc1ccc(-c2cc3cc(F)ccc3cn2)cc1,-23.4,41.3,0.5,51.0*,.,3.9
COc1ccc(C(=O)Nc2nc3ccc(OC)cc3s2)cc1,-7.7,6.1,32.4*,.,7.5,-0.6
COC(=O)c1ccc(C(=O)Nc2nc3cc(N)c(C)cc3s2)cc1,2.5,-6.7,36.1*,6.0,8.8,-0.8
Fc1cccc(Cc2c(-c3ccco3)nc3c4ccccc4ccn23)c1,-9.2,.,.,.,.,.
Cc1ccc(NC(=O)c2nc[nH]c2C(=O)N2CCN(C(=O)OC(C)(C)C)CC2)cc1,4.2,-11.5,11.5*,-10.2,.,5.0
CC(C)(C)S(=O)N1Cc2cc(C(=O)NCC(F)(F)F)nc(-c3cccc(-c4cccc(F)c4)c3)c2[C@H]1CCO (stereo partly specified),7.8,.,.,.,.,.
COc1ccc(OC)c(C2=C[N+](=O)C(C)(C)C(C)(C)N2[O-])c1,7.3,-10.3,-1.7,0.4,41.0,-0.7
COCCCNC(=O)c1ccc2c(=O)n(Cc3ccc4c(c3)OCO4)c(=S)[nH]c2c1,2.7,-11.7,11.7*,-0.8,17.8,7.6
O=[N+]([O-])c1ccc(Cn2cc(-c3cccc(C(F)(F)F)c3)nn2)cc1,-0.8,190.2,-4.4,4.3,6.1,2.8
CC(C)(C)c1ccc(C(=O)NCCC(=O)N2CCCC2)cc1,0.3,-0.5,-0.7,22.8,18.1,-0.4
Cc1ccc(-n2nnc(-c3cc4ccccc4n3C)n2)cc1,-10.1,7.8,-1.3,46.0,17.7,-0.6
COC(=O)c1cn(C(=O)c2cc(Cl)ccc2Cl)c2ccccc12,-6.9,-4.5,0.4,-5.2,5.6,2.6
CCC(C)c1ccc(O)c(NC(=O)c2cncc(Br)c2)c1 (stereo unspecified),-19.4,-7.9,-24.8,21.1,-85.1*,0.2
O=C1CC(N2CCN(S(=O)(=O)c3ccccc3F)CC2)C(=O)N1c1ccccc1Cl (stereo unspecified),-3.3,26.6,0.3,0.6,.,0.7
CCCCn1c(N)c(N(CCOC)C(=O)c2cc(S(=O)(=O)N3CCCCC3)ccc2Cl)c(=O)[nH]c1=O,1.5,9.8,20.4*,-1.7,4.5,0.5
COc1ccc(CNC(=O)c2cc(S(=O)(=O)N3CCCCC3)ccc2N2CCOCC2)cc1OC,-5.2,.,1.9,.,.,.
Nc1nonc1-n1nnc(C(=O)N/N=C/c2cc(Br)cs2)c1-c1ccccc1,-1.8,14.4,14.8*,-1.1,-5.1,2.7
O=C(NOCc1cscn1)Nc1ccccc1,-1.1,.,4.2,.,.,.
CCC(=O)Nc1ccc(/C(C)=N\NC(=O)c2ccc(C)s2)cc1,2.1,430.1,21.8*,54.0*,8.9,-2.9
Cc1c(C(=O)OC2CCCC2)[nH]c2c1C(=O)CC(c1ccco1)C2 (stereo unspecified),-34.1,-19.3,-0.6,57.4*,12.8,-4.4
CCC(=O)NC(C)c1cc(Cl)c2cccnc2c1O (stereo unspecified),33.8,-23.7,-0.8,-1.2,.,8.8
O=C(Nc1ccc(-c2cn3c(n2)SCC3)cc1)c1ccc2ccccc2n1,11.6,10.0,21.5*,-1.7,12.8,10.8
O=C(CSCC(=O)NN=Cc1ccccc1O)NN=Cc1ccccc1O,43.4,.,25.5*,.,.,.
COc1ccc2cc3cc(C(=O)NCCc4ccc(OC)c(OC)c4)oc3nc2c1,87.2*,333.3,-11.6,-6.8,0.9,8.4
